# Assay outcomes from PubChem BioAssay.
# NTR1 ag: activates human neurotensin receptor 1; P30989; NTR1-U2OS beta-arrestin-GFP spot imaging, agonist mode; activation, % at 20 µM; 330,000 compounds, 0.17% hits; AID 493036;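 active means activation at or above 40% of the spot to cytoplasm intensity ratio, with at least 20 cells analyzed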;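 further: 0% = DMSO without peptide and 100% = 100 nM NTR1 peptide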
# Mot1-301 SUMO: blocks SUMOylation pathway, rescuing yeast Mot1-301 growth; S. cerevisiae Mot1-301 growth rescue, ATP luminescence, 38.5C; percent above DMSO median, 100 means doubled; growth rescue, % at 18.8 µM; 320,000 compounds, 1% hits; AID 2716;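 active means every valid replicate shows activation above 250% relative to neutral control wells; inactive means the rest, any valid replicate at or below 250%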;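 further: OY570 slx delta 5 strain wells were the positive control but not used for scaling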
# GRIN3A LBD mod: NR3A (human) ligand-binding domain modulation | NR3A LBD differential scanning fluorimetry, Tm shift; 0% = protein alone, 100% = glycine-bound protein | AID 1259313 | 340,000 compounds, 2.5% hits | Tm shift relative to glycine control, % at 25 µM;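 active means melting temperature shift of at least 10% of the positive control shift, at one fixed dose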
# H9c2 protect: modulators protecting cardiomyocytes from myocardial damage; H9c2 cardiomyocytes, H2O2 injury protection, ATPLite, 2 h; protection from H2O2 cell death, % at 20 µM; 360,000 compounds, 0.63% hits; AID 588492;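 active means compounds giving at least 50% protection of heart cells from peroxide-induced death in the single-dose screen, raw or plate-pattern-corrected value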;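 further: 0% = DMSO wells with peroxide and 100% = DMSO wells without peroxide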
# AI-2 QS modul: modulates the Vibrio harveyi AI-2 quorum sensing system | Vibrio harveyi JMH597 AI-2 luminescence/OD600 ratio, 9 h; stronger effect = lower value; strain lacks LuxN and CqsS sensors; 0 = neutral-control median | activity change, % at 7.5 µM | 300,000 compounds, 0.4% hits | AID 2094; in the data active means activity change below about -75%, passing the limit was not always enough;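 further: luminescence divided by OD600 gain over 9 h not by final OD600 alone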
# AHR activator: activates the human aryl hydrocarbon receptor; 320,000 compounds, 2.5% hits; activation, % at 5 µM; AHR-responsive luciferase reporter cells, luminescence; P35869; in the data active means activation above about 47%;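 further: 0% = vehicle wells and 100% = reference agonist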
# Target sequence (P35869 whole entry, looked up): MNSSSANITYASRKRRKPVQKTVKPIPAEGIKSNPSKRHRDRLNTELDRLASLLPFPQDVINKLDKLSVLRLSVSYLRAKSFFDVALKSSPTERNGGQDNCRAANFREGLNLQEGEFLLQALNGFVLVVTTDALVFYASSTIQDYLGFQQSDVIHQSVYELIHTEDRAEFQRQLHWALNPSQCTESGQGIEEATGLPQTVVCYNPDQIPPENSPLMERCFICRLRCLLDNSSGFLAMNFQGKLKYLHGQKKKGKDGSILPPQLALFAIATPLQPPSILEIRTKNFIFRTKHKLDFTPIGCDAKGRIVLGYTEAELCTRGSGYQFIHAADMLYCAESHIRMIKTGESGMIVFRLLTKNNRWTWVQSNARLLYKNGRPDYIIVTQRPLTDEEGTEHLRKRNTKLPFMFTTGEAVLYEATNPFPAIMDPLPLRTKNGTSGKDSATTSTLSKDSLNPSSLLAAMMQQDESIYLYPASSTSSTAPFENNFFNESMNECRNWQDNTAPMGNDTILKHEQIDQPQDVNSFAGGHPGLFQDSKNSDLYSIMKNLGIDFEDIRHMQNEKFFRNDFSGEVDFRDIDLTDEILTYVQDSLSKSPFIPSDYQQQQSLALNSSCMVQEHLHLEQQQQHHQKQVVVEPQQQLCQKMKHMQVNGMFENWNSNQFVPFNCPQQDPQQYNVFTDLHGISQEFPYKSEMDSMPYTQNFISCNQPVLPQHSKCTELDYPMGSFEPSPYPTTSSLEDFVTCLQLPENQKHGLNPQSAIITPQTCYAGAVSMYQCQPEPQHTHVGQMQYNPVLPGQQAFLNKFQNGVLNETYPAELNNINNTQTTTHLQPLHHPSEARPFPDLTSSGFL
# Starred values were filed as active, the others as inactive; ? = inconclusive; . = no result given. Compounds with a hit are over-represented: about 6.2% of the library has one in this group of screens.
SMILES,NTR1 ag,Mot1-301 SUMO,GRIN3A LBD mod,H9c2 protect,AI-2 QS modul,AHR activator
CC(C)CCC1(CCO)C(=O)N=C(N)NC1=O (stereo not given),.,.,4,0,.,.
COc1cc(NC(=O)c2onc(C)c2Cl)c(OC)cc1Cl,1,1,-3,3,4,60*
C[C@H]1CN([C@@H](C)CO)C(=O)c2cccc(NC(=O)Nc3ccc(C(F)(F)F)cc3)c2O[C@@H]1CN(C)S(=O)(=O)c1ccc(Cl)cc1,12,-2,23*,-8,.,0
COc1ccccc1N1CCN(CCCN2C(=O)C3CCCCN3C2=O)CC1 (stereo not given),.,.,7,0,.,.
O=C(CCc1ccccc1)NCC(=O)N/N=C/c1ccc(O)cc1O,36,26,0,53*,38,1
Cn1c(C(=O)NCc2cccs2)cc2c(=O)n(C)c3ccccc3c21,8,52,0,68*,18,14
N#CCCN(C(=S)Nc1ccc(S(=O)(=O)N2CCOCC2)cc1)c1ccccc1F,1,.,4,1,.,.
CCN(CC)S(=O)(=O)c1ccc(NC(=O)Nc2cccc(C(F)(F)F)c2)cc1,30,-13,31*,-16,-8,0
O=C(CSc1nc2ccccc2n1CC(=O)N1CCCC1)Nc1ccc2c(c1)OCO2,-1,-18,1,-4,-5,7
CCOc1ccc(C(F)(F)F)cc1NC(C)=O,1,8,-2,4,5,3
O=C(/C=C\c1ccccc1[N+](=O)[O-])Nc1ccccc1,2,21,14*,12,6,40
COc1ccc(CCN(Cc2nc3ccccc3c(=O)[nH]2)C(=O)c2ccco2)cc1,0,950,0,24,8,12
CCOc1cc(N2CCOCC2)c(OCC)cc1NC(=O)c1ccc(OCc2c(C)noc2C)c(OC)c1,2,4,-7,63*,7,-1
O=C(Nc1ccc(OC(F)(F)F)cc1)Nc1cccc([N+](=O)[O-])c1,19,-10,13*,-16,?,4
O=C(/C=C/c1ccco1)Oc1cc(Br)cc(/C=N/NC(=O)c2ccccc2O)c1,.,182,11*,19,23,24
COc1ccc(C(=O)/C=C/c2ccsc2)cc1CSCC(=O)O,2,-8,1,-8,23,0
CN(C)c1ccc(/C=N/NC(=O)c2ccc(NC(=O)c3ccccc3)cc2)cc1,6,9,19*,4,17,5
CC(=O)c1c(C)[nH]c(C(=O)Nc2ccc(Cl)c(S(=O)(=O)N3CCOCC3)c2)c1C,5,-16,-6,6,10,49*
COc1ccc(S(=O)(=O)NCCC(=O)Nc2ccc(C)cc2)cc1,-1,-5,-3,-2,21,2
CCCCC1CN2CCc3c([nH]c4ccccc34)C2(C)C1 (stereo not given),0,7,-2,-11,19,10
C/C=C/c1ccc(OCCCCOc2ccccc2C(C)=O)c(OC)c1,6,-5,18*,-13,35,9
c1csc(-c2csc(-c3cccs3)n2)c1,-2,47,1,-9,22,25
O=C(NCc1ccc2c(c1)OCO2)c1nc(Cn2cc(Br)cn2)no1,0,12,-4,5,.,8
O=C(NCC1CCCO1)C(c1ccc(F)cc1)N(C(=O)Cn1nnc(-c2ccc(F)cc2)n1)c1cccc(O)c1 (stereo not given),2,.,-3,56*,-3,2
CC(=O)Nc1ccc(NC(=O)c2cc(-c3ccc(C)c(C)c3O)n[nH]2)cc1,1,-4,39*,-3,9,1
SMILES,NTR1 ag,Mot1-301 SUMO,GRIN3A LBD mod,H9c2 protect,AI-2 QS modul,AHR activator
c1ccc(-c2csc(CN3CCCCC3)n2)cc1,.,.,0,-19,.,.
CC(=O)c1ccc(NC(=O)CCOc2cc(C)ccc2C)cc1,2,8,-2,-18,4,-1
Cc1ccc(C(=O)Nc2ccc3nc(C)sc3c2)s1,1,18,5,-5,30,-5
N#Cc1cn(CCOc2ccc(F)cc2)c2ccccc12,1,-11,-4,-1,-7,1
CCN(CC)C1CC(=O)N(c2cccc(C)c2)C1=O (stereo not given),7,285*,.,.,26,0
NC(=O)c1ccc(NC(=O)COC(=O)c2c[nH]c3ccccc23)cc1,3,.,4,-1,.,.
O=C1Nc2ccc(C(F)(F)F)cc2N2CCCC12 (stereo not given),2,-9,.,.,17,8
Cc1cc(SCC(=O)N/N=C/c2ccc(O)cc2O)nc2ccccc12,4,3,26*,46,22,8
N/C(=N\OC(=O)/C=C/c1ccccc1Cl)c1cccnc1,0,-14,-4,-6,-31,14
Cc1ccc(NC(=O)CC2S/C(=N/c3nccs3)N(C)C2=O)cc1C (stereo not given),10,-6,-2,-1,8,53*
Cc1ccc(Cn2c(CCNc3nc(-c4ccc(Cl)c([N+](=O)[O-])c4)cs3)nc3cc(C(=O)NCCCO)ccc32)cc1,1,-15,4,70*,-3,5
Fc1ccc(-c2csc(/C=C/c3ccc4c(c3)OCO4)n2)cc1,5,-12,-2,-19,0,82*
Cc1ccc(-c2nc(N/N=C/c3cccc([N+](=O)[O-])c3)c3ccccc3n2)cc1,14,-9,163*,-12,.,14
COc1ccc(NC(=O)NC2(C(=O)N3CCN(C)CC3)CCCCC2)cc1,-1,56,0,3,17,2
COc1ccc(Br)cc1C(=O)Nc1cccc(-c2nnc(-c3ccco3)o2)c1,17,331*,-1,-5,-6,1
COc1ccc(Cc2nc(-c3ccc(Br)o3)no2)cc1OC,-1,-2,0,-1,-28,47*
CCCC(=O)N1CCC1(C)C(=O)NS(=O)(=O)c1ccccc1Cl (stereo not given),.,.,.,1,.,.
CCCCn1c(N)c(N(CC(C)C)C(=O)C2=NN(c3ccccc3)C(=O)CC2)c(=O)[nH]c1=O,-1,-20,-1,-3,.,11
COc1ccc2c(c1)[C@@H]1[C@H](CO2)[C@H](c2ccccc2)[C@]2(C)C(=O)Nc3ccc(C)cc3C(=O)N12,5,3,-6,11,.,4
CCCNC(=O)C1(C)CCCN(C(=O)CN2C(=O)c3ccccc3C2=O)C1 (stereo not given),.,.,.,3,.,.
CCOc1ccc(C(=O)CC(C(=O)O)N2CCCCC2)cc1 (stereo not given),0,-7,1,13,.,-1
CSc1ccccc1NC(=O)CN1CCN(c2ccccn2)CC1,0,14,1,2,-14,-2
Cc1ccc(NC(=O)C(C)Sc2nc(=O)cc(N)n2-c2ccccc2)cc1 (stereo not given),-3,691,-2,-7,6,2
Cc1cccc(/N=C/c2c(O)ccc3oc4c(c23)CCCC4)n1,7,41,-1,75*,37,3
Oc1c(Cl)cc(Cl)cc1C=Nc1ccc(Br)cc1,3,38,0,44,-5,6
